Here are results for 14 molecules from PubChem BioAssay (EPA / NIEHS).

A structure can be active in one record and inactive in another. Activity calls are given as the source filed them. How the source made its calls: active means hit-call score of the fitted dose curve at least 0.9, where 1 is the maximum; inactive means score below 0.9.

Assay [1] can be described thus: APR_HepG2_CellCycleArrest_24hr: Apredica 24-hour HepG2 Assay for Cell Cycle Arrest (AID 2282905).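 Further: cell cycle arrest scored as ratio of 2N to 4N nuclear DNA content.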 The note with it: imaging, actives raise or lower the signal. In a few lines: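 Step one: dose HepG2 with test compounds, 0.39–200 uM, 0.5% DMSO, 24 hr. Step two: fix, permeabilize, stain nuclei with Hoechst 33342. Step three: image six fields per well at 20x, quantify DNA content, fit bidirectionally relative to DMSO.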

Assay [2] in a line: APR_HepG2_StressKinase_1hr: Apredica 1-hour HepG2 Assay for Stress Kinase (AID 2282906). The following applies: HepG2 stress kinase (phospho-c-Jun) imaging, actives raise or lower the signal. In a few lines:
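High-content imaging of phospho-c-Jun immunostaining (with Hoechst nuclear identification) after a 1 h exposure of HepG2 cells to 10 concentrations from 0.39 to 200 uM, final DMSO 0.5%. Fitted bidirectionally against DMSO.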

The nature of assay [3]: APR_HepG2_NuclearSize_24hr: Apredica 24-hour HepG2 Assay for Nuclear Size (AID 2282907). The following applies: high-content imaging, actives raise or lower the signal. In a few lines:
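After fixation and permeabilization, 24-hr-treated HepG2 cells were stained with Hoechst 33342 and imaged on an ArrayScan (20x). Doses spanned 0.39–200 uM in duplicate. Nuclear diameter changes in either direction were fitted relative to 0.5% DMSO controls.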

Assay [4] can be described thus: APR_HepG2_CellLoss_24hr: Apredica 24-hour HepG2 Assay for Cell Loss (AID 2282908).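 On AC50: fit in both directions so a hit may be cell loss or gain.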 The note with it: high-content imaging. In a few lines: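 Duplicate wells received compound at ten concentrations (0.39–200 uM; final DMSO 0.5% v/v). After fixation with formaldehyde, nuclei stained with Hoechst 33342 were imaged at 20x. Loss or gain of cell count was fitted relative to DMSO controls.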

The nature of assay [5]: APR_HepG2_MicrotubuleCSK_24hr: Apredica 24-hour HepG2 Assay for Microtubule CSK Stabilty (AID 2282909). The following applies: HepG2 microtubule cytoskeleton imaging, actives raise or lower the signal. In a few lines: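 Microtubule stability is scored from tubulin immunofluorescence in fixed HepG2 cells imaged at 20x. Cells receive ten compound concentrations up to 200 uM for 24 h; taxol and DMSO serve as positive and negative controls.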

Assay [6] in a line: APR_HepG2_MitoticArrest_24hr: Apredica 24-hour HepG2 Assay for Mitotic Arrest (AID 2282910). The following applies: high-content imaging, actives raise or lower the signal. In a few lines:
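Treatment lasted 24 hr in the human HepG2 line at 0.39–200 uM, solvent held at 0.5% DMSO. Fixed cells were stained with Hoechst 33342 and anti-phospho-histone H3, imaged at 20x, and analysed by gain- or loss-of-signal fitting against DMSO.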

A short description of assay [7]: APR_HepG2_MitoMembPot_24hr: Apredica 24-hour HepG2 Assay for Mitochondrial Membrane Potential (AID 2282911). The following applies: imaging, actives raise or lower the signal. In a few lines: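 Cells are dosed for 24 hr across 0.39 to 200 uM with solvent held at 0.5% DMSO. They are then stained with 250 nM MitoTracker Red CMXRos for 30 min, fixed in 3.7% formaldehyde and imaged.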

Assay [8] is described as follows: APR_HepG2_MitoMass_24hr: Apredica 24-hour HepG2 Assay for Mitochondrial Mass (AID 2282912). The note with it: high-content imaging, actives raise or lower the signal. In a few lines: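 Readout: fluorescence of MitoTracker Red CMXRos (250 nM, added 30 min pre-fixation) in fixed HepG2 cells imaged by HCS. Exposure lasted 24 hr at 0.39–200 uM; increases and decreases were both fitted relative to DMSO.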

The nature of assay [9]: APR_HepG2_p53Act_24hr: Apredica 24-hour HepG2 Assay for p53 Activation (AID 2282913).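 Further: p53 protein immunofluorescence averaged per cell in HepG2 with Hoechst nuclei.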 The note with it: high-content imaging, actives raise or lower the signal. In a few lines:
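Human HepG2 liver cells; 24 hr cpd treatment, 0.39–200 uM, 0.5% DMSO final. Fixed in 3.7% formaldehyde, permeabilized with 0.5% Triton X-100, stained with anti-p53/Cy5 plus Hoechst 33342. Six images per well at 20x; gain or loss vs DMSO.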

Assay [10] in a line: APR_HepG2_CellCycleArrest_72hr: Apredica 72-hour HepG2 Assay for Cell Cycle Arrest (AID 2282914). The note with it: high-content imaging, actives raise or lower the signal. In a few lines: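 Read-out is Hoechst-stained nuclear DNA content measured by automated fluorescence imaging (20x, six images per well), fitted in both directions relative to DMSO. Human HepG2 liver cells received 0.39–200 uM compound for 72 hr at 0.5% v/v DMSO.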

As to `O=C1c2ccccc2C(=O)N1SC(Cl)(Cl)Cl`, the molecule was classed as inactive in assay [1], in assay [2], in assay [3], in [4], in assay [5] and in assay [6]. In addition, the molecule was called inactive in assay [7], in assay [8] and in assay [9].

For the molecule `O=[N+]([O-])/N=C1\NCCN1Cc1ccc(Cl)nc1`, the result in assay [1], in assay [2], in assay [3], in assay [4], in assay [5] and in assay [6] was inactive. Also, the molecule was called inactive in assay [7] and in assay [8].

On to `CCOCN(C(=O)CCl)c1c(C)cccc1CC`, for which the AC50 in [1] is 30.6 µM (active); in assay [3], 33.4 µM (active); in assay [4] it was 30.5 µM (active); in assay [5], 99.6 µM (active); in assay [6] it was 17.9 µM (active); in [7], 50.7 µM (active). Also, the AC50 in [8] is 65.1 µM (active); in [9] it was 31.9 µM (active). In addition, in assay [2], the result was inactive.

`COP(=O)(OC)OC=C(Cl)Cl`: the results for the AC50 in assay [1] and in assay [4] were 99.1 µM (active) and 58.9 µM (active), respectively. Also, the molecule was called inactive in assay [2], in [3], in assay [5], in assay [6], in assay [7] and in [8].

`CC1(C)C(C=C(Cl)Cl)C1C(=O)OC(C#N)c1ccc(F)c(Oc2ccccc2)c1` (configuration not stated): the result in assay [1], in assay [2], in assay [3], in [4], in [5] and in assay [6] was inactive. Further, the molecule was classed as inactive in [7], in assay [8] and in assay [9].

`O=S(=O)(O)C(F)(F)C(F)(F)C(F)(F)C(F)(F)C(F)(F)C(F)(F)C(F)(F)C(F)(F)F`: the call in assay [1], in assay [2], in assay [3], in assay [5], in assay [7] and in assay [8] was inactive. The call in [9] and in [10] was inactive. In addition, the concentration at half-maximal activity (AC50) in assay [3] was 63.8 µM (active); in assay [4] it was 122 µM (active) [middle of 5 runs]; in [5], 113 µM (active); in assay [6] it was 106 µM (active) [middle of 5 runs]; in assay [8] it was 116 µM (active) [middle of 4 runs]; in assay [9] it was 111 µM (active) [middle of 4 runs].

As for `COC(=O)c1ccccc1CS(=O)(=O)NC(=O)Nc1nc(OC)cc(OC)n1`, the molecule was called inactive in assay [1], in assay [2], in [3], in assay [4], in [5] and in assay [6]. Also, the call in [7], in assay [8] and in assay [9] was inactive.

As for `O=C(O)C(F)(F)C(F)(F)C(F)(F)C(F)(F)C(F)(F)C(F)(F)C(F)(F)F`, the molecule was classed as inactive in assay [1], in [2], in assay [3], in assay [4], in assay [5] and in assay [6]. The result in [7], in assay [8] and in assay [9] was inactive.

For the molecule `COP(=S)(OC)Oc1ccc([N+](=O)[O-])cc1`, the molecule was classed as inactive in [1], in assay [2], in assay [3], in [4], in assay [5] and in assay [6]. Further, the molecule was called inactive in [7], in [8] and in [9].

With `CCCN(CCOc1c(Cl)cc(Cl)cc1Cl)C(=O)n1ccnc1`, the results for the AC50 in [1] and in assay [4] were 101 µM (active) and 103 µM (active), respectively. Besides, the molecule was called inactive in [2], in assay [3], in assay [5], in assay [6], in assay [7] and in [8]. In [9], the molecule was classed as inactive.

As for `O=C(NC(=O)c1c(F)cccc1F)Nc1ccc(OC(F)(F)C(F)OC(F)(F)F)c(Cl)c1` (configuration not stated), the outcome in [1], in assay [2], in assay [3], in [4], in assay [5] and in [6] was inactive. Further, the molecule was called inactive in assay [7] and in assay [8].

In the case of `CC(C)OC(=O)Nc1cccc(Cl)c1`, the molecule was classed as inactive in [1], in assay [2], in assay [3], in [4], in assay [5] and in [6]. For the same molecule, the molecule was classed as inactive in assay [7], in assay [8] and in [9].

Take `Cc1[nH]c(=O)n(C(C)(C)C)c(=O)c1Cl`: the outcome in [1], in assay [2], in [3], in assay [4], in assay [5] and in [6] was inactive. Besides, the molecule was called inactive in assay [7] and in assay [8].

For `COc1cc(OC)nc(NC(=O)NS(=O)(=O)c2cc(NC=O)ccc2C(=O)N(C)C)n1`, the outcome in [1], in [2], in [3], in assay [4], in assay [5] and in assay [6] was inactive. For the same molecule, the result in assay [7], in assay [8] and in assay [9] was inactive.
